PubChem BioAssay (Tox21)
“And” between values parts separate entries of the source, which are not always exact repeats. Identical values can stand only once. Inconclusive results are not listed. Entries that show only a call come without a potency. The source made the active and inactive calls. The call rests on the fitted dose curve; in most records, active means well fitted cell-killing curve with a large enough effect in the repeat runs; inconclusive means weak or mixed curves; inactive means flat fitted curve, though single readings scatter.
Potency means the concentration at half of the fitted maximal effect.

Experiment: qHTS assay to identify small molecule antagonists of the estrogen receptor beta (ER-beta) signaling pathway - cell viability counter screen (AID 1259382); further: nearly all actives have a fitted effect of over 55% in size
Conditions: ER-beta-UAS-bla HEK293T viability, CellTiter-Glo luminescence, 16 h; series mostly up to 92.4 µM
Source text: U.S. Tox21 Program National Center for Advancing Translational Sciences [NCATS] NIH Chemical Genomics Center [NCGC] U.S. Environmental Protection Agency [EPA] National Institutes of Environmental Health Sciences [NIEHS] National Toxicology Program [NTP] U.S. Food and Drug Administration [FDA] Tox21 Assay Overview: Estrogen receptor (ER), a nuclear hormone receptor, plays an important role in development, metabolic homeostasis and reproduction. Two subtypes of ER, ER-alpha and ER-beta, have similar expression patterns with some uniqueness in both types. Endocrine disrupting chemicals (EDCs) and their interactions with steroid hormone receptors like ER causes disruption of normal endocrine function. To identify the compounds that inhibit ER signaling, an ER-beta-UAS-bla GripTite cell line (Life Technologies, Madison, WI, USA) containing a beta-lactamase reporter gene under the control of an UAS response element was used to screen Tox21 10K compound library. The cytotoxicity of the Tox21 compound library against the ER-beta-bla cell line was tested in parallel by measuring the cell viability using CellTiter-Glo assay in the same wells.
Tox21 Assay Protocol Summary: ER-beta-UAS-bla HEK293T cells were dispensed at 2,000 cells/4 uL of assay medium containing 2% charcoal stripped FBS per well into black wall/clear-bottom 1536-well plates using a Multidrop Combi (ThermoFisher Scientific, Waltham, MA) dispenser. After the assay plates were incubated at a 37C and 5% CO2 for 6 hr, 23 nL of compounds dissolved in DMSO, positive controls or DMSO only was transferred to the assay plate by a Pintool station (Kalypsys, San Diego, CA), followed by addition of 1 uL (1nM as final concentration) of 17-beta-estradiol (E2) in assay medium using a Flying Reagent Dispenser (FRD, Aurora Discovery, San Diego, CA). The plates were incubated at 37C and 5% CO2 for 16 hr. Then 1 uL of LiveBLAzer B/G FRET substrate was added using a Flying Reagent Dispenser, the plates were incubated at room temperature for 2 hours, and fluorescence intensity was measured by an Envision plate reader (PerkinElmer, Shelton, CT). For cell viability readout that measures cytotoxicity, 4 uL/well of CellTiter-Glo reagent was added into the assay plates using a FRD. After 30 min incubation at room temperature, the luminescence intensity in the plates was measured using a ViewLux (PerkinElmer) plate reader.
For CCc1ccccc1N, the Potency was “inactive”.
For O=C(Cc1ccccc1)c1ccccc1, the Potency was “inactive”.
With O=C(O)c1ccc(=O)[nH]c1 the Potency was “inactive”.
With C=CC(=O)NC(C)(C)CC(C)=O the Potency was “inactive”.
For NNCCO, the Potency was “inactive”.
In the case of Oc1cccc(Cl)c1, the Potency is reported as “inactive”.
For CCOC(=O)c1cn2nc(OP(=S)(OCC)OCC)cc2nc1C, the Potency was “inactive”.
In the case of C=CCc1ccc(OC(=O)Cc2ccccc2)c(OC)c1, the Potency is reported as “inactive”.
For OCCCl, the Potency was “inactive”.
With C=CCN1C[C@H](C)N([C@H](c2ccc(C(=O)N(CC)CC)cc2)c2cccc(OC)c2)C[C@H]1C the Potency was “inactive”.
In the case of CCOP(=S)(S)OCC, the Potency is reported as “inactive”.
In the case of CCOC(=O)C1OC1(C)c1ccccc1 (stereo not given), the Potency is reported as “inactive”.
With CC(C)OC(=O)Cc1ccccc1 the Potency was “inactive”.
For CCC(C)(C)c1ccc(O)c(C(C)(C)CC)c1, the Potency was 53.9 µM (active) and 30.6 µM (active).
With COC1=CC(=O)O[C@@H](/C=C/c2ccc3c(c2)OCO3)C1 the Potency was “inactive”.
For C[N+]1(CCC(C(N)=O)(c2ccccc2)c2ccccc2)CCCCC1, the Potency was “inactive”.
For O=C=NC1CCCCC1, the Potency was “inactive”.
In the case of CN1C(=O)CN=C(c2ccccc2)c2cc([N+](=O)[O-])ccc21, the Potency is reported as “inactive”.
With CC(Oc1cccc(Cl)c1)C(=O)O (stereo not given) the Potency was “inactive”.
With CCCBr the Potency was “inactive”.
With Cc1ccccc1 the Potency was “inactive”.
In the case of C[Si](Cn1cncn1)(c1ccc(F)cc1)c1ccc(F)cc1, the Potency is reported as “inactive”.
In the case of CCCCCCCCn1sccc1=O, the Potency is reported as 27.4 µM (active) and 28.6 µM (active).
In the case of Cc1cccc(C)c1NC1=NCCCS1, the Potency is reported as “inactive”.
With CC(C)(C)NCC(O)c1cc(Cl)c(N)c(C(F)(F)F)c1 (stereo not given) the Potency was “inactive”.
In the case of CCCCC1C(=O)NC(=O)N(C2CCCCC2)C1=O (stereo not given), the Potency is reported as “inactive”.
In the case of CCCC[N+]1(C)[C@@H]2CC(OC(=O)[C@H](CO)c3ccccc3)C[C@H]1[C@@H]1O[C@@H]12 (stereo not given in full), the Potency is reported as “inactive”.
For CCC(C)Cl (stereo not given), the Potency was “inactive”.
With CCC(=O)O[C@@H]1C=C2CCC3C(CCC4(C)C3CC[C@@H]4OC(=O)CC)C2CC1 (stereo not given in full) the Potency was “inactive”.
With C=CCc1ccccc1O the Potency was “inactive”.
With C1CS1 the Potency was “inactive”.
In the case of O=C1NC(=O)C(=O)C(=O)N1, the Potency is reported as “inactive”.
For CCCCCCCCCCCCCCCl, the Potency was “inactive”.
With C[C@]12CC[C@H]3[C@@H](CCC4=CC(=O)CC[C@@H]43)[C@@H]1CC[C@@H]2OC(=O)CCc1ccccc1 the Potency was “inactive”.
In the case of CC(C)(c1ccccc1)c1cc(-n2nc3ccccc3n2)c(O)c(C(C)(C)c2ccccc2)c1, the Potency is reported as “inactive”.
With COC(=O)C1(O)c2ccccc2-c2ccccc21 the Potency was “inactive”.
For C1CCNCC1, the Potency was “inactive”.
With CCN(C(C)=O)c1cccc(-c2ccnc3c(C#N)cnn23)c1 the Potency was “inactive”.
For Cc1ccc(N)c(C)c1, the Potency was “inactive”.
For C[N+]1(CCF)[C@@H]2CC[C@H]1CC(OC(=O)C(O)(c1ccccc1)c1ccccc1)C2 (stereo not given in full), the Potency was “inactive”.
